Measurements published in PubChem BioAssay AID1508600 (Functional Genomics Laboratory (NCATS/FGL), 2020).
Out of some 53,000 sequences screened, about 3,700 (7%) were called active.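 How the source made its calls: active means gene knockdowns whose robust z-score for IL-1 alpha signal is at least 2 or at most -2, so actives lie on both sides; inactive means the rest.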 This excerpt belongs to a sample that is enriched for actives.

assay: Components of the Cytosolic LPS Sensing Pathway: Gene Identification via Genome-wide siRNA Screen; settings: RAW264.7 macrophages, IL-1a HTRF, actives lie on both sides, screened at 100 nM (by protocol), cells primed 5 h with Pam3CSK4 first;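 further: robust z of the log signal after scaling to non-targeting control siRNA wells of the plate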
In short: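 Mouse macrophage line RAW264.7 is transfected with siRNA (100 nM final), grown 48h, primed with TLR ligand Pam3CSK4 5 h and given intracellular LipidA 24 h. IL-1a in supernatant is read by HTRF and viability by luminescence.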

z-score, active:
GGACUUCAACUUGAUGGAGTT against Add2 2.02
GCUCUACCUUCGCUGGAAATT against Slc7a6 2.17
CGGCAUCAUUCAUUCAUUATT against Pacrgl 2.01
CCUCUCAGAUGGUAUAUAATT against Olfr520 -2.14
GGAGUGUGAUCAAGUUCAUTT against Eya4 2.16
CGAUUGGUUGUUGUAGACATT against Abhd11 -2.56
GGCUAACCAGAGGAAAAACTT against Rph3a -2.19
CCAGCAAUAGUUCAGCAGATT against Ccdc82 -2.72
GCACUUUAAAAGAAUCACUTT against Slc2a12 2.11
GGACAAAUGAACAUGCUGATT against Edn2 -2.26
GGAUACGAAAACGACUGCATT against Pdpr 2.05
GGAACUGAAAAACUCAACUTT against Evi2a -3.13
GGUCAUUUCAAGUGCUAAGTT against Adgra1 2.76
GGUAUAAGGAUUCUUUGAATT against Alg13 -2.8
GGAAAACACAGCUACGGAATT against Ak5 2.21
CCCUCAACUUUCAGAUCAGTT against Naa10 2.81
CCGAGAUAUGAAUCAAAUUTT against Wars 2.19
CCAGUUCAGAGAUUAUCUUTT against Olfr826 -2.13
GACAGAGGAAUUUGUCUCCTT against Olfr1120 2.1
GGAUCAAUGGUGUCUUUGUTT against Pdzk1 -2.2
GCCAAUUGGUUCCCUGUAATT against 1700034E13Rik -3.04
GGACUUCACAAGACUUCAATT against Nfam1 2.06
CCCGUGGUCCUACAUUGUUTT against Cdon 2.39
GGCUGGUACAAAGUUUUAGTT against Mpv17 2.55

z-score, inactive:
CCUGAGACAUACUUAAUGUTT against Anapc10 0.747
GGUACCCAGCGAUCAUGCATT against Olfr1370 -0.109
GGAAGAAGAAGAUAAAGCGTT against Grk6 0.184
GGAUCUUUUAGCUAACCUATT against Tesk2 1.84
GGUGUAUGUCACCCUGACCTT against Sag -0.617
CGGUAUGUUAUUUUGGUUGTT against Fam216a -0.236
GGAGGAGAUGAUAAAGAUUTT against Glyr1 -0.987
GGCUCGACUUGGAGAAAAGTT against Atg13 0.0439
GGAACUUGACAAAGUCUACTT against Panx1 1.2
GCAUGUCUCAACUAAGGACTT against Upk3b 1.03
CCUCAAUGAAGACCCAUUATT against Kif1b -1.35
GCUAGCUGUUGUAAAAGAATT against Gm4841 -0.507
GCUUAUAGUUCAGUUUUUGTT against Ints8 0.835
GGAAUUUUUAGGAAUGGUGTT against Slc35f2 -1.38
GGAACAAGAAACCACAAUGTT against Agpat1 0.281
GGAUUCAGAAAUCUGGAAATT against Nmnat3 -0.199
GGUUCUGCACAUCUGAACATT against Cst3 -0.109
GGGCUGUUCCAUUUCUUUATT against Atcay 0.727
GCGAAUCUCCACAAGAUGGTT against 2300002M23Rik -0.0187
GCCGUUUUAAGAUACCGAUTT against Pde1c 0.642
GGUGUUUCAUAUGGUUACUTT against Psma3 -0.94
GGUUCAAAACUACACACACTT against Sp9 0.512
GGUGUGAGAUCGAAUCAGATT against Arhgef18 0.503
GGUUAUCAUACUUUUUGUGTT against Phf10 -0.582
CCUGAUGCACUACUCGUCUTT against Dmbx1 -0.131
GGCCAUUGCCUCUUCUACUTT against Plekha4 -0.225
GGAAAAACUCCCUCGGUACTT against Rps11 0.683
GGCAUUGACAUCAUGUACUTT against Agxt 1.1
GGAGCAGUCUAUCUUUGGUTT against Dbn1 1.3
CGAAGUGAAAAGUAUGACCTT against Lrrc72 -0.083
GCUGUAACCAACAUACCUCTT against Inka1 -0.91
GGGAGUUAUGUUGGUAUCATT against 1700029F12Rik -1.38
GGAACGAGUUUUGAAAAAATT against Creb3l3 0.073
CCAACAAUGUUUAAAGGAUTT against Olfr476 -0.32
GGCCUACGAACAGGUCAUGTT against Foxa2 0.0835
GGGAUACAAUGUAACAUACTT against L1cam -0.0915
CGGAUACCUAGAGUGCAUCTT against Zfp42 0.725
GGUUCAAGGUGAAGACUCCTT against Reg3b 0.793
GGUCCUAAAGCCUUUUCUATT against Mrpl10 0.199
GGAGGUGAACCAUAGAGAGTT against Csrnp2 1.12
CGAGAGUAGCUUGUUGCUGTT against Rhobtb3 0.359
GGCUCAAGUAUGAGUCUCATT against Calhm2 0.73
GAGGGAUAUGUGAAGCCUCTT against Mospd3 -0.806
CGACUUCACCUUAUUCCUGTT against Nle1 0.811
GCUUGUAUGAGAUUACCUATT against Ttc1 1.19
CGGGUGAUGCCUAUGUCAUTT against Gsn 0.837
GGAGAAGUACAACGCAGCGTT against Wnt7b -0.273
GCCUUAACUAUGUUGUCUATT against Mgst1 0.893
GCACAGACAUCUUUUGCCATT against Man2a2 -1
GGACGAGAAUCAAGAGCAGTT against Cdkn1c -0.0249
GCUUAUAAGAGUCUAUCUUTT against Stam -0.217
GGGAAAUCUAUUUUUGUGATT against Mob3c -1.77
GGACAAUGAUUUUCUGAUUTT against Sv2b 0.962
GGUGACCACUUUUAUCUGATT against Olah 0.601
CCUGAAUGACCUAGGGCCUTT against Adam8 0.286
GGCAAAGCUGUCUUAGAGGTT against Mettl23 -1.35
GGAGCUGAUAAGAAAACUATT against Gbp2 0.486
GCAAGUGUUAGAACACAAGTT against Cish 0.823
GGAACUGACUCUUGAAAAUTT against Cd14 0.367
GGCUUAAGGUGAGAUAUUCTT against Sp9 -0.524
CCGGGUCAUUAUCUAUCAATT against Puf60 -0.383
GCAGUUAUGUUAUAGCUGCTT against Ctu2 0.0152
CCGGUUACCAAUUGAUAAATT against Smc3 -1.15
CCUGUUCUGUUAUCAACGGTT against Plxdc1 0.123
GGUAUUGCUUUCACAUUAUTT against Efr3a 0.434
GCAGAAAAGGUCUACGUGCTT against Azgp1 1.8
GGCCAGCAAUAAAACUGUCTT against Max -0.326
GGUUAAAAAUGCCAUUAGATT against Olfr1233 0.133
GGUAAUGAGCAGAUGAAGCTT against Sgta 0.622
CCCAGUAAUAUGAAAAGAGTT against Gucy2f -0.408
GCACCUAAUGAUCACAGUGTT against Nrip3 0.393
CCAGGACAAUAACUCUGAGTT against Aatk -1.28
GCUCACUUAUCUACGUUUUTT against Trim15 0.639
CCAAUUUUGUCAUAGGACATT against Plbd1 -0.107
GGUCAUAGCACCAUGUUCUTT against Gata5 0.831
GGGACAAGGACUUUAAAAATT against Scamp2 0.566
GGGAGAGACAGAAAGCUUUTT against Olfr213 1.61
GGAUGAGCAGAAAUGUGUATT against Plekho2 0.931
CCUAUGAGUCUUACGUGAATT against Cyp4x1 0.693
CCAGUAAGUUGCAUUCGAATT against Defb8 0.675
GGAACAGGACAAUGACAGUTT against Gzme 1.43
GGUCUUUAUCUACCAUGGGTT against Itga7 -1.29
GGAGAACCCAUUAAAGAAATT against Amd1 0.408
GGUUAUUCUGGUACAGGUUTT against Fndc3a 0.191
